Test results as given in PubChem BioAssay (Tox21).
Inconclusive results are not listed. Active and inactive are the calls of the source. Unless noted, the call rests on the fitted dose curve; in most records, active means well fitted curve in the direction sought with a large enough effect in the repeat runs; inconclusive means weak or mixed curves; inactive means no such curve, though single readings can be large; an effect the other way counts as inactive or inconclusive.

How the values were obtained:
[1] = qHTS assay to identify small molecule antagonists of the retinoid acid receptor (RAR) signaling pathway - cell viability counter screen (AID 1159551); further: nearly all actives have a fitted effect of over 35% in size
Procedure, shortened: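 ATP-based viability, C3RL4 cells, 6 h at 37 C with 1 uM final retinol co-added after compound; luminescence read 30 min post CellTiter-Glo, RT.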

[2] = qHTS assay to identify small molecule antagonists of the retinoic acid receptor (RAR) signaling pathway (AID 1159552; further: nearly all actives have a fitted effect of over 50% in size)
Procedure, shortened: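 Cells of the C3RL4 line were seeded, incubated overnight, then dosed with compounds in DMSO followed immediately by retinol (1 uM final). Six hours later luciferase detection reagent went in; signal was measured after 30 min at RT.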

[3] = qHTS assay to identify small molecule agonists of the retinoic acid receptor (RAR) signaling pathway (AID 1159553)
Procedure, shortened: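 Quantitative high-throughput format: the Tox21 10K library was tested on C3RL4 RARE-luciferase cells for 6 hr at 37 C and 5% CO2, with luminescence measured after a 30 min room-temperature reagent step.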

[4] = qHTS assay to identify small molecule antagonists of the estrogen related receptor (ERR) signaling pathway from Tox21 library - cell viability counter screen (AID 1224834); further: nearly all actives have a fitted effect of over 30% in size
Procedure, shortened: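 Compounds in DMSO were pinned onto ERR cells that had been incubated for 6 h, and the plates were held at 37 C for 17.5 h. CellTiter-Fluor reagent was then added and fluorescence was measured after 30 min.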

[5] = target: Luciferin 4-monooxygenase (Photinus pyralis) (UniProt P08659); experiment: qHTS assay to identify small molecule inhibitors of firefly luciferase (AID 1224835); further: nearly all actives have a fitted effect of over 25% in size
Chain of Luciferin 4-monooxygenase (Photinus pyralis) (P08659 whole entry, looked up): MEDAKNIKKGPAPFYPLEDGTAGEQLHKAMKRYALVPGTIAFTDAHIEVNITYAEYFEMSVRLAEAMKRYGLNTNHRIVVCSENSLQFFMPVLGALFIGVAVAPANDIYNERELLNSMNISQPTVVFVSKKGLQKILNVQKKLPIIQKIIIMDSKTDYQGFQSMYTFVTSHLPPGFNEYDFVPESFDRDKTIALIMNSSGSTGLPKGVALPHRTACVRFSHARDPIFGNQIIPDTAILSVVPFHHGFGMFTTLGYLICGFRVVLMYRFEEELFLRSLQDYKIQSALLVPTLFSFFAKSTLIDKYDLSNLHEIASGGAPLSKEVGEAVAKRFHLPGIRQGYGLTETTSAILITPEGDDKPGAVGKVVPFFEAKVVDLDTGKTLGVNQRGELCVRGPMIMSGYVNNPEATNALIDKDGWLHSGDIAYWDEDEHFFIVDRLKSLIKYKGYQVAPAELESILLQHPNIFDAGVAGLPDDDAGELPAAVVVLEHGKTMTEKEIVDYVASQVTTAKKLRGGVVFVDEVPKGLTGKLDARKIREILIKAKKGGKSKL
Procedure, shortened: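 Inhibition of purified Photinus luciferase is measured by luminescence. Substrate levels (D-luciferin, ATP) sit at their KM values. Each compound is tested in a concentration series.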

[6] = qHTS assay to identify small molecule agonists of the constitutive androstane receptor (CAR) signaling pathway - cell viability counter screen (AID 1224836); further: nearly all actives have a fitted effect of over 45% in size
Procedure, shortened: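 HepG2-CYP2B6-hCAR, 2500 cells/well, 4 h pre-incubation; cpd 15 conc + PK11195 0.75 uM final; 23 h, 37 C/5% CO2; CellTiter-Fluor, fluorescence.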

[7] = qHTS assay to identify small molecule antagonists of the constitutive androstane receptor (CAR) signaling pathway - cell viability counter screen (AID 1224837); further: nearly all actives have a fitted effect of over 45% in size
Procedure, shortened: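 Cells are seeded, rested 4 hr at 37 C/5% CO2, dosed with compound (15-point series) and 50 nM CITCO, incubated a further 23 hr, and then CellTiter-Fluor reagent is added before fluorescence is read. The line is HepG2 with stable hCAR and CYP2B6-2.2kb.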

[8] = qHTS assay to identify small molecule antagonists of the estrogen related receptor signaling pathway with the pleiotropic PPARgamma coactivator (PGC) from Tox21 10K library - cell viability counter screen (AID 1224840; active means well fitted cell-killing curve with a large enough effect in the repeat runs, not every such curve was filed as active; further: nearly all actives have a fitted effect of over 40% in size)
Procedure, shortened: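 Cell viability is measured by CellTiter-Fluor fluorescence in PGC/ERR cells that receive compounds after a 6-hour attachment period and are then incubated 17.5 hours at 37 C.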

[9] = target: Thyrotropin receptor (Homo sapiens) (UniProt P16473); experiment: qHTS assay to identify small molecule agonists of the thyroid stimulating hormone receptor (TSHR) signaling pathway (AID 1224843; calls by dose curve; further: nearly all actives have a fitted effect of over 45% in size)
Chain of Thyrotropin receptor (Homo sapiens) (P16473 whole entry, looked up): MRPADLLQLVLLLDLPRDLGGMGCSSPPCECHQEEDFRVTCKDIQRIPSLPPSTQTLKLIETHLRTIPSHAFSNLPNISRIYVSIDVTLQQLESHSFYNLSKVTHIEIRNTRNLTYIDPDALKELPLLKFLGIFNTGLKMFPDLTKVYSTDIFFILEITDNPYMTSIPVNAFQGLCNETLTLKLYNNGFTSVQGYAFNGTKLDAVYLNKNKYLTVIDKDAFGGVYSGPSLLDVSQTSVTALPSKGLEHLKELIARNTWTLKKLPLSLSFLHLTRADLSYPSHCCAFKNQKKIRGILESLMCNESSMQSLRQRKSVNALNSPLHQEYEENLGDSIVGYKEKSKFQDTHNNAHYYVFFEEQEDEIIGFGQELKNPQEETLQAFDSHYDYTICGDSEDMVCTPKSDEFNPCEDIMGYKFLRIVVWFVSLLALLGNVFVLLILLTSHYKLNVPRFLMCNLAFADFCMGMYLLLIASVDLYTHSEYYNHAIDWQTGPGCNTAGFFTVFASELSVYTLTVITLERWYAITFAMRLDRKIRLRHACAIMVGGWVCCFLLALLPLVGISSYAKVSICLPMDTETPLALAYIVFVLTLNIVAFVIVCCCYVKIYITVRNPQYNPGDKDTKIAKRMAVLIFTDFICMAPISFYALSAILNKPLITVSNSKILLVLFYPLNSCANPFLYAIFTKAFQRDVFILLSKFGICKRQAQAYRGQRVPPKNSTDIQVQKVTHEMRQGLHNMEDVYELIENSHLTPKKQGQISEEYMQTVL
Procedure, shortened: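 A cell-based cAMP HTRF format was run in TSHR-transfected HEK293 cells, 800 per well. Treatment: 30 min, room temperature. Detection: 1 h with labelled cAMP and anti-cAMP cryptate. Concentration-response over 15 points, three replicates.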

[10] = qHTS assay to identify small molecule agonists of H2AX (AID 1224845; active means well fitted activation curve with a large enough effect in the signal ratio in the repeat runs, not every such curve was filed as active; the % refers to the signal ratio)
Procedure, shortened: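 Phospho-H2AX Ser139 measured by HTRF (ex 320 nm; em 665 and 620 nm) after 24 hr antibody incubation. Compounds, 15 concentrations, 0.76% DMSO, were applied to CHO-K1 cells for 3hr at 37C before lysis.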

[11] = qHTS assay to identify small molecule agonists of the hypoxia (HIF-1) signaling pathway (AID 1224846; active means well fitted activation curve with a large enough effect in the signal ratio in the repeat runs, not every such curve was filed as active; the % refers to the signal ratio)
Procedure, shortened: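 Agonist mode reporter screen. ME-180 cells stably expressing bla under HRE control received test compounds in DMSO for 17 hrs (37C, 5% CO2), and beta-lactamase activity was then detected with the CCF4-AM FRET substrate.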

[12] = qHTS assay to identify small molecule agonists of H2AX - cell viability counter screen (AID 1224847; calls by dose curve;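 further: wild-type CHO-K1 cells; top concentration of the series differs between compounds; nearly all actives have a fitted effect of over 30% in size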)
Procedure, shortened: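 Cells plated first: CHO-K1, 1000 per well in 10% FBS medium, incubated overnight at 37C. Then 15-point compound titration added (final DMSO 0.76%) for 3 hr. Finally CellTiter-Glo added and luminescence read.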

[13] = qHTS RealTime-Glo MT Cell Viability Assay in HepG2 cells - 24 hour (AID 1224867); further: nearly all actives have a fitted effect of over 50% in size
Procedure, shortened: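 qHTS, HepG2, 600 cells/well, RealTime-Glo (NanoLuc + prosubstrate) added with cells; 5 h preincubation; DMSO compound addition; 37 C; luminescence at 0/8/16/24/32/40 h.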

[14] = qHTS assay to identify small molecule antagonists of the estrogen related receptor signaling pathway with the pleiotropic PPARgamma coactivator (PGC) from Tox21 10K library (AID 1224841; call rule not given here; further: actives are mostly falling curves and most rising ones were filed inactive; nearly all actives have a fitted effect of over 50% in size)
Procedure, shortened: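 Cells stably carrying the PGC/ERR reporter, seeded at 2,000 per well, received pin-transferred compounds 6 h post-plating. Exposure lasted 18 h at 37 C. Signal: One-Glo luminescence.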

[15] = qHTS assay to identify small molecule agonists of the estrogen related receptor signaling pathway with the pleiotropic PPARgamma coactivator (PGC) from Tox21 10K library (AID 1224842); further: nearly all actives have a fitted effect of over 15% in size
Procedure, shortened: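 Luminescence from One-Glo (30 min, room temperature) measured after PGC/ERR cells had 18 h at 37 C with pinned compound (23 nL in DMSO). Cells had been seeded at 2,000 per well and pre-incubated 6 h.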

[16] = qHTS assay to identify small molecule agonists of the hypoxia (HIF-1) signaling pathway - cell viability counter screen (AID 1224844; calls by dose curve; further: nearly all actives have a fitted effect of over 50% in size)
Procedure, shortened: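 Viability counter screen: HRE-bla ME-180 cells plated 5 hrs before compound addition, treated 17 hrs at 37C and 5% CO2, then CellTiter-Glo added after the FRET reporter read; luminescence after 30 min.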

[17] = qHTS assay to identify small molecule antagonists of the estrogen related receptor (ERR) signaling pathway from Tox21 library (AID 1224848); further: nearly all actives have a fitted effect of over 50% in size
Procedure, shortened: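 ERR cell line, 2,000 cells/well. 6 h settle, then compound (DMSO) added; 18 h at 37 C; ONE-Glo luminescence after 30 min RT.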

[18] = qHTS assay to identify small molecule agonists of the estrogen related receptor (ERR) signaling pathway from Tox21 library (AID 1224849; calls by dose curve; further: nearly all actives have a fitted effect of over 15% in size); settings: ERR reporter cell line, ONE-Glo luciferase, 18 h; at 92.4 µM (top of the series) unless noted
Procedure, shortened: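 Quantitative HTS in agonist format: NTP ERR cell line, compounds transferred in DMSO after 6 h plating, 18 h incubation at 37 C, ONE-Glo luminescence endpoint.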

[19] = target: Nuclear receptor subfamily 1 group I member 3 (Homo sapiens) (UniProt Q14994); experiment: qHTS assay to identify small molecule antagonists of the constitutive androstane receptor (CAR) signaling pathway (AID 1224838);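 further: HepG2 cells stably expressing hCAR with CYP2B6 luciferase reporter stimulated by CITCO; nearly all actives have a fitted effect of over 40% in size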
Chain of Nuclear receptor subfamily 1 group I member 3 (Homo sapiens) (Q14994 whole entry, looked up): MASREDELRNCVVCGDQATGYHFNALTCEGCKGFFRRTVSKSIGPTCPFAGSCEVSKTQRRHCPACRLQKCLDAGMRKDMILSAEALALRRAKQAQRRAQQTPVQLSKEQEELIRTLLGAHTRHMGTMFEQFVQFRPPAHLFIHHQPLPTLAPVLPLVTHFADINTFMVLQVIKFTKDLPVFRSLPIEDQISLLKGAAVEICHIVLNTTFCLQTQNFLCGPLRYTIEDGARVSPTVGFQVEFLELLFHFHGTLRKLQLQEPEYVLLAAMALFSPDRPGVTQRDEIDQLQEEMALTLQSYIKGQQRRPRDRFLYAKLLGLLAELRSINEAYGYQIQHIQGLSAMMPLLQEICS
Procedure, shortened: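 Luminescence from a CYP2B6-2.2kb promoter reporter in hCAR-expressing HepG2 cells reflects CAR signaling. Cells received compounds at 15 concentrations and 50 nM CITCO (final), then incubated 24 h at 37 C/5% CO2.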

[20] = target: Nuclear receptor subfamily 1 group I member 3 (Homo sapiens) (UniProt Q14994); experiment: qHTS assay to identify small molecule agonists of the constitutive androstane receptor (CAR) signaling pathway (AID 1224839);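 further: HepG2 cells stably carrying human CAR and a CYP2B6 luciferase reporter; nearly all actives have a fitted effect of over 15% in size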
Procedure, shortened: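 HepG2-CYP2B6-hCAR cells, 2500/well, 4 h pre-incubation; compounds 15 conc.; PK11195 0.75 uM final; 24 h, 37 C/5% CO2; ONE-Glo luciferase read.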
On the % scale 0 is the no-effect control and ±100 the full control effect.

CN(C)CCc1c[nH]c2ccc(C[C@H]3COC(=O)N3)cc12
inactive: outcome [1] | outcome [2] | Potency [3] | outcome [4] | Potency [5] | outcome [6] | outcome [7] | outcome [8] | Potency [9] | outcome [10] | outcome [11] | outcome [12] | outcome [13]

N=C(N)S(=O)O
inactive: outcome [1] | outcome [2] | Potency [3] | outcome [4] | Potency [5] | outcome [6] | outcome [8] | Potency [14] | Potency [15] | Potency [9] | outcome [16] | outcome [10] | outcome [11] | outcome [12] | outcome [17] | activity change, positive = activation [18] 2.21% | outcome [13]

O=C(CCBr)N1CCN(C(=O)CCBr)CC1
inactive: outcome [1] | outcome [2] | Potency [3] | outcome [4] | Potency [5] | outcome [6] | outcome [8] | Potency [9] | outcome [16] | outcome [10] | outcome [11] | outcome [12] | outcome [13]

COC(C)(C)CC(C)=O
inactive: outcome [1] | outcome [2] | Potency [3] | outcome [4] | Potency [5] | outcome [6] | outcome [19] | Potency [20] | outcome [8] | outcome [16] | outcome [10] | outcome [12] | outcome [13]

NS(=O)(=O)c1cc2c(cc1C(F)(F)F)NCNS2(=O)=O
inactive: outcome [1] | outcome [2] | Potency [3] | outcome [4] | Potency [5] | outcome [6] | outcome [7] | outcome [8] | Potency [9] | outcome [16] | outcome [10] | outcome [12] | outcome [13]

O=C(O)Cc1ccccc1Oc1ccc(Cl)cc1Cl
inactive: outcome [1] | outcome [2] | Potency [3] | outcome [4] | Potency [5] | outcome [6] | outcome [7] | outcome [8] | Potency [9] | outcome [10] | outcome [11] | outcome [12] | outcome [13]

COc1ccccc1N1CCN(CC(O)COc2cc(OC)c(OC)c(OC)c2)CC1 (stereo not given)
inactive: outcome [1] | outcome [2] | Potency [3] | outcome [4] | Potency [5] | outcome [6] | Potency [20] | outcome [8] | Potency [9] | outcome [16] | outcome [10] | outcome [11] | outcome [12] | outcome [13]

CCOc1ccccc1OCCN[C@H](C)Cc1ccc(OC)c(S(N)(=O)=O)c1
inactive: outcome [1] | Potency [3] | outcome [4] | Potency [5] | outcome [6] | outcome [7] | outcome [19] | Potency [20] | outcome [8] | Potency [9] | outcome [16] | outcome [10] | outcome [11] | outcome [12] | outcome [13]

CCCCCCCCC1CO1 (stereo not given)
inactive: outcome [1] | Potency [3] | outcome [4] | Potency [5] | outcome [6] | outcome [7] | outcome [19] | Potency [20] | outcome [8] | Potency [9] | outcome [16] | outcome [10] | outcome [11] | outcome [13]
